Mcl1-Bid inh: disrupts binding of human Mcl-1 to Bid peptide | Q07820 | TR-FRET Mcl-1/Bid-Dy647 peptide binding, 1536-well | inhibition, % at 21.7 µM | hit rate 0.97% among 220,000;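 active = compounds that cut the binding signal by more than half at the single screening dose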;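 note: His-tagged Mcl-1 with europium anti-His antibody binding Bid BH3 peptide; 0% = Mcl-1 plus peptide wells and 100% = peptide-only wells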
Target sequence (Q07820 whole entry, looked up): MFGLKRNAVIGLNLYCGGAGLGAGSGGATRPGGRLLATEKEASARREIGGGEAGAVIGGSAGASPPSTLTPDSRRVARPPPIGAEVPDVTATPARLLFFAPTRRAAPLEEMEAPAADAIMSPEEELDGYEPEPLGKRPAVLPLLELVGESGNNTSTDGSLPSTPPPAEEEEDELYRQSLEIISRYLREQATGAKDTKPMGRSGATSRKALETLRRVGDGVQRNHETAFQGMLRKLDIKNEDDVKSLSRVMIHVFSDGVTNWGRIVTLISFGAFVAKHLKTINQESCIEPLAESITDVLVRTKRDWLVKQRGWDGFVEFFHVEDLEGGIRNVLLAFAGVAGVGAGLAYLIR
Mcl1-Noxa inh: Mcl-1/Noxa interaction inhibition | Q07820 | TR-FRET Mcl-1/Noxa peptide binding, 2 h | inhibition, % at 21.7 µM | hit rate 1.5% among 220,000;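 active = compounds that cut the protein-peptide binding signal by more than 50% relative to plate controls in a single-dose test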;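 note: His-tagged Mcl-1 with rhodamine Noxa BH3 peptide and terbium anti-His antibody; 0% = Mcl-1 plus Noxa peptide wells and 100% = peptide-only wells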
MCL1 BIM primary: disrupts human MCL1 binding to BIM-BH3 peptide; Q07820; GST-MCL1 / FITC-Bim-BH3 fluorescence polarization; inhibition, % at 10.9 µM; hit rate 0.68% among 320,000; AID 2057;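 active = inhibition above the mean inhibition of all tested compounds plus 3 SD, set per campaign, cut at about 40% in these data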;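 note: 0% = DMSO wells and 100% = unlabeled Bim-BH3 peptide control; higher means more loss of mP so more displacement of Bim peptide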
L929 necroptosis: L929 zVAD cell death inhibition; L929 zVAD necroptosis rescue, ATP luminescence, 24 h; with zVAD 60 µM; viability rescue, % at 10 µM; hit rate 0.38% among 220,000;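 active = activation, scaled between plate controls, above about 75%, limit read from the data; inactive = activation under that limit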;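 note: 0% = zVAD with DMSO and 100% = DMSO alone without zVAD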
Bim-Mcl-1: inhibitors of Bim-Mcl-1 interaction, human; Bead-based flow cytometry, Bim peptide-Mcl-1 binding; inhibition, % at 10 µM; hit rate 0.1% among 190,000; AID 1009; in the data active = inhibition above about 40%;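 note: 0% = no compound tracer wells and 100% = peptide blocker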
TNF necrop inh: blocks TNF-alpha induced death of Jurkat FADD-/- cells; Jurkat FADD-/- TNF necroptosis rescue, ATP luminescence, 24 h; 0 = TNF only, 100 = no-TNF cells; activation (protection from cell death), % at 10 µM; hit rate 0.068% among 220,000; AID 463075;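 active = activation, meaning protection from cell death, of at least 50% relative to plate controls; inactive = activation below 50%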;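 note: necroptosis triggered by 40 ng/mL TNF-alpha added together with compound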
* hit, by the source's call; . = no result given. Shown are actives, neighbours in structure and some others; about 2.4% of the full set was active somewhere.

SMILES | Mcl1-Bid inh | Mcl1-Noxa inh | MCL1 BIM primary | L929 necroptosis | Bim-Mcl-1 | TNF necrop inh
O=C(c1ccccc1)c1ccc2nc(N3CCN(C(=O)c4ccco4)CC3)c3nncn3c2c1 | 6 | 56* | 8 | 0 | 0 | -8
O=C(CCNC(=O)c1ccc(Cl)cc1)Nc1ccncc1 | . | . | -6 | . | . | .
Cc1c(Cl)cnc(NC(=O)COC(=O)[C@H](C)NC(=O)c2ccccc2)c1Cl | . | . | 46* | . | . | .
O=C(COc1ccc2ccccc2c1Br)NC(=S)Nc1cccc(CO)c1 | 52* | 5 | 0 | 1 | -4 | 1
CC1(C)Cc2c(c(-c3ccco3)nc3sc4c(NCCCO)ncnc4c23)CO1 | 2 | 49 | 9 | 2 | . | -21
N#CC(C(=O)Nc1ccc(Cl)cc1)=C1Nc2ccccc2N1 | -2 | 51* | 2 | 0 | 1 | 3
COc1cccc(OCCCn2ccnc2)c1 | . | . | 5 | . | . | .
Cc1ccc(OCCNC(=O)C2CC(=O)N(Cc3ccccc3)C2)cc1 (stereo not drawn) | . | . | -10 | . | . | .
CC1(C)Cc2c(c(-c3ccco3)nc3sc4c(NCC5CCCO5)ncnc4c23)CO1 (stereo not drawn) | -3 | 51* | 1 | 2 | 7 | -3
COc1ccccc1-n1cnnc1SCC(=O)Nc1cc(C(C)(C)C)nn1-c1ccccc1 | -12 | 6 | -4 | 105* | 2 | 7
CCc1ccc(C2=NN(C(=O)CCC(=O)O)C(c3cccs3)C2)cc1 (stereo not drawn) | . | . | 4 | . | . | .
Cc1ccc(C)c(OCC(=O)Nc2ccc(N3CCOCC3)cc2N2CCOCC2)c1 | . | . | 4 | . | . | .
Cc1ccc(Cl)cc1Nc1nc(-c2sc(NC(=O)c3cccc(Cl)c3)nc2C)cs1 | 61* | 40 | -11 | 0 | -3 | 0
COCCn1c(-c2ccc(C)cc2)nc2oc3cc(OC)ccc3c(=O)c2c1=O | 53* | 33 | 5 | 0 | . | 0
CC1CN(C(=O)c2cccc(C(=O)N3CC(C)OC(C)C3)c2)CC(C)O1 (stereo not drawn) | 97* | 13 | -5 | 1 | 2 | -1
COc1cc(/C=C2\SC(=S)N(CC(=O)NC3=NCCS3)C2=O)cc(OC)c1OC | 0 | 12 | 15 | 0 | 0 | 0
Cc1ccc(Nc2nc(=O)c3cccnc3s2)c(Br)c1 | -25 | 17 | 8 | 0 | . | -1
COc1ccc(NC(=S)NC(=O)/C=C/c2ccco2)cc1 | -16 | 20 | 1 | 0 | -1 | 0
COc1cccc(CNC2CCCCCCC2)c1OC | . | . | 7 | . | . | .
Cc1ccnc2nc(C(=O)OCC(=O)Nc3ccccc3C(C)(C)C)nn12 | -15 | 10 | -3 | 2 | -5 | 0
O=C(c1cnccn1)N1CCN(c2ccccc2F)CC1 | -28 | -9 | 2 | 0 | 57* | -1
CSc1c(CC(=O)Nc2ccccc2C(F)(F)F)n(Cc2ccccc2)c2ccccc12 | 58* | 10 | 3 | 1 | 7 | 4
O=C(Nc1ccc(Cl)c(Cl)c1)Nc1nc(-c2ccccc2)cs1 | 30 | 51* | 3 | 2 | -2 | 2
O=C(Nc1nc(-c2ccccn2)cs1)c1ccc([N+](=O)[O-])o1 | -16 | 90* | 34 | 4 | . | -20
O=C(/C=C/c1ccc(O)c(O)c1)O[C@H](Cc1ccc(O)c(O)c1)C(=O)O | -105 | 93* | . | 0 | . | 0
SMILES | Mcl1-Bid inh | Mcl1-Noxa inh | MCL1 BIM primary | L929 necroptosis | Bim-Mcl-1 | TNF necrop inh
O=S(=O)(Nc1ccc(N=Nc2ccc(O)c3ccccc23)cc1)c1ccccc1 | -29 | 59* | 3 | 1 | 1 | 0
CCOC(=O)c1ccccc1Nc1cc(C)nc2nc(C)nn12 | -16 | 58* | 1 | 1 | 0 | 1
Cc1ccccc1C(=O)Nc1ccc(S(=O)(=O)N2CCCC2)cc1 | . | . | 5 | . | . | .
CCOC(=O)CC1C(=O)NCCN1C(=O)c1cccc(OC)c1 (stereo not drawn) | . | . | 24 | . | . | .
Cc1cccc(C(=O)N2CCc3cc(-c4nc(NC(=O)Cn5nnc6ccccc6c5=O)sc4C)ccc32)c1 | 67* | 51* | 7 | 73 | -4 | 5
COc1ccc(N2CCN(S(=O)(=O)CCNC(=O)c3cc(=O)c4ccccc4o3)CC2)cc1 | . | . | 2 | . | . | .
O=C1NCCCCC1NS(=O)(=O)c1ccc(Cl)cc1 (stereo not drawn) | . | . | 5 | . | . | .
O=C(Cn1c(C(F)(F)F)nc2ccccc21)c1ccc(F)cc1 | 101* | 14 | 0 | 0 | 2 | -1
O=C1NN(c2ccc(Cl)cc2)C(=O)/C1=C\c1ccc(-c2cccc(C(=O)O)c2)o1 | 21 | 81* | . | 4 | 0 | -2
Cc1ccc(C)c(NC2=C(Cl)C(=O)OC2OC(=O)c2ccco2)c1 (stereo not drawn) | 3 | 57* | -1 | 0 | -2 | -7
CC(C)c1nnc(N2C(=O)C(O)=C(C(=O)c3cccs3)C2c2ccccc2)s1 (stereo not drawn) | -31 | 11 | . | 0 | -4 | 0
CC(=O)Nc1ccc(C)c(NC(=S)Nc2ccc(F)cc2)c1 | -31 | 16 | 9 | 2 | . | 2
CC(=O)N(c1ccccc1)c1nnc(-c2cnc(C)cn2)s1 | -18 | 13 | 5 | 37 | -2 | 76*
CC1(OC(=O)c2cccs2)C(=O)C=C2C=C(C3CC3)OC=C2C1=O (stereo not drawn) | . | . | 39 | . | . | .
Cc1ccc(C(=O)/C=C\NCc2ccccc2)cc1 | -40 | 2 | 4 | 1 | -5 | 2
COc1ccc(NS(=O)(=O)c2cc(NC(=O)c3cccnc3Cl)ccc2N2CCCC2)cc1 | -9 | 10 | -2 | -1 | . | -2
CCOc1cccc(OCCCCn2ccnc2)c1 | 58* | 36 | 7 | 0 | -2 | -3
C=CCn1cc(C(=O)NCc2ccco2)c(=O)c2cc(S(=O)(=O)N3CCCCCC3)ccc21 | 91* | 1 | 2 | 0 | -1 | -9
O=C(Oc1ccc2c(c1)OCO2)c1cc2c(s1)CCC2 | -42 | 57* | 7 | 0 | -1 | -20
CC(=O)Nc1ccc(C(=O)Nc2nc(-c3cccnc3)cs2)cc1 | -40 | 35 | -26 | 54 | 0 | -2
CCOC(=O)C1CCCN(C(=O)Cn2sc3nc(C)cc(C)c3c2=O)C1 (stereo not drawn) | -22 | 57* | 1 | 0 | -5 | -3
Cc1cccc(C)c1NC(=O)c1cccc2c1-c1ccccc1C2=O | 2 | -17 | -18 | 0 | -2 | 0
Cc1ccc(N=C2NC(=O)/C(=C\c3ccco3)S2)cc1 | -28 | 45 | 13 | 1 | -3 | -2
COCCCNC(=O)c1cc2c(=O)n3cc(C)ccc3nc2nc1NCC1CCCO1 (stereo not drawn) | 66* | -1 | 7 | 0 | -10 | 2
CCc1nc2oc3cc(OC)ccc3c(=O)c2c(=O)n1Cc1ccccc1 | 28 | 9 | -2 | 0 | -7 | -1

From PubChem BioAssay
